Shown are actives, neighbours in structure and some others; about 14% of the full set was active somewhere.
Pf growth 48h = Primary qHTS for delayed death inhibitors of the malarial parasite plastid, 48 hour incubation. AID 504832, 2011. 310,000 tested, 5.9% active. Potency, µM (highest dose often 28.7 µM), inactives show at the top dose activity change, negative = inhibition, usual class: inhibitors. P. falciparum luciferase growth in erythrocytes, 48 h; further: potency means the concentration at half of the fitted maximal effect
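Read-out is firefly luciferase luminescence from an integrated reporter in P. falciparum, so falling signal marks reduced parasite growth. Infected erythrocytes were at 2% hematocrit and 0.1% parasitemia (final) in Albumax-supplemented RPMI 1640.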
Giardia FBPA inh = qHTS Assay for Inhibitors of Fructose-1,6-bisphosphate Aldolase from Giardia Lamblia; Potency, µM (series often up to 59.6 µM), for the others: at the top dose activity, negative = inhibition, actives largely listed as inhibitors; A8B2U2; 290,000 tested, 0.71% active; purified Giardia FBPA; further: potency means the concentration at half of the fitted maximal effect; nearly all actives have a fitted effect of over 55% in size
Target sequence (A8B2U2 whole entry, looked up): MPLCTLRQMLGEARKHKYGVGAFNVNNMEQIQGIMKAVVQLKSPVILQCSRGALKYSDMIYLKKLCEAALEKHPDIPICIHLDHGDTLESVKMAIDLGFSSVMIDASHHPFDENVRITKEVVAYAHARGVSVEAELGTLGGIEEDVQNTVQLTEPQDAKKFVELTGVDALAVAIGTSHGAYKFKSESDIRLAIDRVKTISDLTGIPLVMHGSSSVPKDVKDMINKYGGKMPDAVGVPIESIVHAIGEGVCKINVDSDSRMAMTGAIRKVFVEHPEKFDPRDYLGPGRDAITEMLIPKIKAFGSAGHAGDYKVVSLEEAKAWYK
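40 nM FBPA preincubated 10 min at RT with compound (up to 57.5 uM final), then substrate plus GAPDH/TPI/NAD/arsenate coupling and diaphorase/resazurin added. Fluorescence read after 20 min at RT, 525/598 nm.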
Sm TGR inh = qHTS Assay for the Inhibitors of Schistosoma Mansoni Peroxiredoxins | Schistosoma mansoni thioredoxin glutathione reductase (TGR), Q962Y6 | purified TGR, DTNB reduction, TNB absorbance 405 nm | Potency, µM (top dose mostly 114 µM), for the others: top-dose activity change, negative = inhibition, most hits filed as inhibitors | 360,000 tested, 3% active | AID 485364, 2010; further: potency means the concentration at half of the fitted maximal effect; nearly all actives have a fitted effect of over 60% in size
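First, TGR (20 nM dispensed) and NADPH were mixed with compound. Second, a 15 min room-temperature incubation followed. Third, further NADPH and then DTNB were added to start the reaction. Finally, TNB absorbance was monitored kinetically.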
Pf growth 96h = Primary qHTS for delayed death inhibitors of the malarial parasite plastid, 96 hour incubation; 320,000 tested, 6.9% active; AID 504834, 2011; P. falciparum luciferase reporter growth, 96 h; Potency, µM (highest dose often 28.7 µM), for inactives: at the highest dose activity change, negative = inhibition, hits mostly inhibitors; further: potency means the concentration at half of the fitted maximal effect
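Readout is luminescence from an integrated firefly luciferase in P. falciparum. Red cells, 2% hematocrit and 0.05% parasitemia final, were cultured with compound through two parasite generations (96 hours) at 37 C, 5% CO2.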
HCMV antiviral = qHTS Assay for inhibitors of the human cytomegalovirus (HCMV) | HFF cells, HCMV-luciferase reporter, 72 h; hits give low values | activity change, negative = inhibition, % at 57.5 µM | 410,000 tested, 4.5% active | AID 1259415, 2018; in the data active means activity change below about -60%; inconclusive means no clear call, values can overlap the other calls; inactive means above about -39%
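Screen run at 2 compound doses on HFFs infected with reporter HCMV, MOI 1 PFU/cell. Luciferase activity from cell lysates at 72 h post infection gave inhibition relative to buffer-only and Salinomycin wells.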
Active calls of the source: *; i = inactive; u = inconclusive; x = not tested or not shown. Unless noted, the call rests on the fitted dose curve; in most records, active means well fitted curve in the direction sought with a large enough effect; inconclusive means small, poorly fitted or top-dose-only effect, or another doubt; inactive means no such curve, though single readings can be large; an effect the other way counts as inactive or inconclusive. On the % scale 0 is the no-effect control and ±100 the full control effect.

SMILES | Pf growth 48h | Giardia FBPA inh | Sm TGR inh | Pf growth 96h | HCMV antiviral
O=C(/C=C/c1ccc([N+](=O)[O-])s1)N1CCCC1 | 13µM* | -5% | 28µM* | 10µM* | -31
CC1Cc2cc(S(=O)(=O)N3CCN(c4cccc(Cl)c4)CC3)ccc2N1C(=O)C1CC1 (centres undefined) | u | 0% | 0% | u | -26
COC(=O)[C@]1(C)N[C@H](CN(C)S(=O)(=O)c2ccc(C(F)(F)F)cc2)[C@@H]2C(=O)N(C)C(=O)[C@@H]21 | x | x | x | x | -7
CCOC(=O)C1(CCc2ccccc2)CCN(C(=O)CN2CCOC2=O)CC1 | 26% | 2% | 5% | 1.7µM* | 23
CN1CCN(C(=O)c2cc(C(C)(C)C)cc(C(C)(C)C)c2)CC1 | -19% | -5% | 0% | 40% | -40
COc1ccccc1CN1CCC(CNS(=O)(=O)c2cc(-c3onc(C)c3C)ccc2OC)CC1 | 12µM* | -6% | 3% | u | 21
O=C(NCCCN1CCN(c2ccccc2F)CC1)c1cc2c(Cl)nc3ccccc3c2s1 | x | x | 3% | x | -6
O=C(Cc1ccccc1)Nc1cccc(-c2cn3cccnc3n2)c1 | x | x | 4% | x | 27
CCN1C(=NCCc2ccccn2)N[C@@H](c2cccc(F)c2)C(C(=O)OC)=C1C | 2% | 2% | 9% | u | -16
O=C1CCC[C@H]2[C@@H](Cc3ccccc3)[C@@H](NS(=O)(=O)c3cccs3)CC[C@]23CCCN13 | x | x | x | x | 0
CCOC(=O)CSc1nnc(-c2ccc3ncccc3c2)n1C | 12µM* | 7% | 6% | -18% | 16
O=C(Nc1ccc(N2CCN(C(=O)c3cccs3)CC2)cc1)c1ccc(F)cc1 | u | 1% | -13% | 40% | 34
CCCCNC(=S)N/N=C/C1=CCC2CC1C2(C)C (centres undefined) | 9.3µM* | 7% | -2% | 12µM* | 1
O=C1c2ccccc2C(Nc2ccc(Cl)cn2)N1c1ccccn1 (centres undefined) | 12µM* | -7% | -5% | 6% | u
O=C(O)c1ccccc1-n1ncc2c1/C(=C/c1ccc(Cl)cc1)CC2 | 63% | 3% | 14µM* | 54% | -19
O=C(CN(C(=O)Cn1nnc(-c2cccs2)n1)c1cnc2ccccc2c1)NCC1CCCO1 (centres undefined) | u | -1% | -4% | 15µM* | -7
Cc1ccc(NC(=S)NCC23C=CC(O2)C2C(=O)N(c4ccc(C)cc4)C(=O)C23)cc1 (centres undefined) | u | -4% | 5µM* | u | 27
CCOC(=O)c1nn(-c2ccc(C)cc2)c(=O)cc1OCC(=O)N1CCN(c2ccccc2)CC1 | -24% | x | 0% | -20% | -19
Cc1ccc(NC(=S)Nc2cccc3cnccc23)cc1 | u | u | 45µM* | u | 31
Cc1ccc(-c2nnc(OCc3nc4ccccc4n3C)c3ccccc23)cc1 | x | x | x | x | -20
O=C(NCc1c(O)ccc2ccccc12)c1ccccc1 | u | 2% | -4% | 10µM* | 32
COCCCn1c(SCC(=O)NC2CCCC2)nnc1-c1ccco1 | 7% | 6% | 40µM* | 0% | 30
O=C1c2ccccc2C(Cc2ccnc(F)c2)(Cc2ccnc(F)c2)c2ccccc21 | x | 4% | x | x | x
Cc1csc2cc(-c3cccc([N+](=O)[O-])c3)c(-c3cccc([N+](=O)[O-])c3)c[n+]12 | 1µM* | 7% | -9% | 0.47µM* | -33
Cc1ccc(OCC(=O)N2CCN(S(C)(=O)=O)CC2)cc1 | u | 12% | 0% | 0% | 0
SMILES | Pf growth 48h | Giardia FBPA inh | Sm TGR inh | Pf growth 96h | HCMV antiviral
CCOC(=O)C1(C)NC(c2ccco2)C2C(=O)N(CC)C(=O)C21 (centres undefined) | -3% | 4% | 4% | 2.9µM* | -16
CCOc1cc(Br)c(C=O)cc1OCC | 18% | 4% | 7% | 18% | -92*
CN1CCN(c2nc3c(c(=O)n(C)c(=O)n3C)n2Cc2ccccc2F)CC1 | -14% | 9% | 9% | -21% | -8
CCOC(=O)c1cccn1C1C(=O)N(Cc2ccc(C(F)(F)F)cc2)c2ccc(OC)cc21 (centres undefined) | x | x | x | x | -9
Cc1ccc(OCC(=O)Nc2ccc(N3CCCC3)cc2)cc1C | 12µM* | u | u | -6% | 21
CC(C)C(c1nnnn1Cc1ccc(F)cc1)N1CCN(C(=O)c2ccco2)CC1 (centres undefined) | u | -2% | -19% | 13µM* | -1
O=C1C=C(c2ccccc2)C[C@@H](c2ccc(Cl)cc2)C1 | 2.6µM* | x | 3% | u | -23
Cc1nc(C)n(CCNC(=O)c2ccco2)n1 | u | 13% | -16% | 0% | -20
CN(Cc1nc2ccccc2c(=O)[nH]1)C(=O)c1cc(C2CC2)nn1-c1ccccc1 | u | x | -22% | u | -14
Cc1ccc(OCc2ccccc2Br)c([N+](=O)[O-])n1 | 38% | 7% | -12% | 40% | 39
COc1ccc(C)cc1Nc1nc2cc(Cl)c(Cl)cc2nc1-n1nc(C)cc1C | x | x | -2% | x | 9
CC(C)OCCCn1c(-c2ccc(Br)cc2)c[nH]c1=S | u | -4% | -6% | 1% | -14
COC(=O)[C@]12CCCCC=C1N(CCc1ccc(OC)c(OC)c1)C(=O)[C@H](CC(=O)NCc1ccccc1)C2 | x | x | x | x | 4
CCCNC(=O)C1(C)CCCN(C(=O)c2ccc(OC(F)F)cc2)C1 (centres undefined) | x | x | x | x | -6
CC(C)(C)OC(=O)NCCCC[C@H](NC(=O)c1nc[nH]c1C(=O)NCc1ccccc1)C(=O)OC(C)(C)C | u | u | 0% | u | -2
CCOc1ccc(N(CC(=O)Nc2ccc(OC)cc2)S(=O)(=O)c2c(C)noc2C)cc1 | x | 0% | 3% | 6.6µM* | u
CCc1ccccc1NC(=O)c1nnn(-c2ccc(F)cc2)c1C | x | x | 0% | x | 59
COc1cccc(CC2(CO)CCCN(Cc3cn[nH]c3-c3ccc(F)cc3)C2)c1 (centres undefined) | u | -4% | 8% | 256% | -18
COCC(C)n1c(COc2ccccc2F)nnc1SCC(=O)c1c(N)n(C)c(=O)n(C)c1=O (centres undefined) | 10µM* | 4% | -3% | u | 15

From PubChem
